Sampled rows, rich in hits. Any-hit rate of the full collection: about 2.6%.
Peg3 prom inh = reduces Peg3 promoter-driven luciferase expression in HeLa. HeLa PEG-Prom luciferase reporter, luminescence, overnight. inhibition, % at 20 µM. 360,000 tested, 1.7% active;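 active = inhibition of at least 50% at 20 µM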
HIF-2a block = inhibitors of HIF-2a; AID 624352; 360,000 tested, 0.72% active; inhibition, % at 18.8 µM; 786-0 RCC cells HIF-2a reporter, luciferase luminescence, overnight;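 active = inhibition of the luminescence signal of 40% or more relative to plate controls, in a single-dose primary screen at 18.75 µM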
Shn3 inh set2 = Schnurri-3 reporter inhibition in Clone20 osteoblasts; inhibition, % at 12.5 µM; 360,000 tested, 0.52% active; Clone20 osteoblast Shn3 3'UTR firefly luciferase, 24 h; AID 588674;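 active = mean inhibition of at least 75% with every replicate also reaching 75%; inconclusive = mean inhibition at least 75% but some replicate below; inactive = mean inhibition below 75%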;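 note: 0% = median of neutral control wells and 100% = pilot-screen positive control compound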
CF NFkB block = inhibitors of cystic fibrosis induced NF-kB. inhibition, % at 5 µM. AID 588850. KKLEB NF-kB-GFP reporter, PAF-induced, GFP fluorescence overnight. 360,000 tested, 0.86% active;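 active = at least 50% inhibition at 5 µM, scaled per plate between neutral and stimulator controls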;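 note: PAF is a Pseudomonas aeruginosa culture filtrate used as stimulus; plate controls were PAF-stimulated DMSO wells for no effect and unstimulated DMSO wells for full effect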
KKLEB cytotox = counter-screen for CF NF-kB inhibitors: cytotoxicity; KKLEB CF airway cells viability, ATPlite luminescence, overnight; hits give low values; cells stimulated with P. aeruginosa culture filtrate; activity change (cytotoxicity), % at 5 µM; 360,000 tested, 0.36% active;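 active = corrected activity change at or below -50% at 5 µM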
Starred values were filed as active, the others as inactive; ? = inconclusive; ! = repeats disagree.

SMILES	Peg3 prom inh	HIF-2a block	Shn3 inh set2	CF NFkB block	KKLEB cytotox
CCN(CC)C(=O)C12CC3CC(CC(Br)(C3)C1)C2	0	9	-68	-26	7
CCOC(=O)/C(N=Nc1ccc(F)cc1)=C(/O)c1ccc([N+](=O)[O-])cc1	-6	-1	2	67*	-14
Cc1ccc(S(=O)(=O)Nc2ccc(O)c3cccnc23)cc1	78*	84*	27	59*	5
O=C(CSc1ncn[nH]1)Nc1ccccc1Sc1ccc(Cl)cc1	32	15	8	21	5
Cc1ccccc1N1CC(=O)N(c2ccccc2C)CC1=O	16	16	-5	1	0
O=C1C(Cl)=C(NS(=O)(=O)c2ccc([N+](=O)[O-])cc2)C(=O)c2ccccc21	13	9	20	38	-1
COc1nn(-c2nc(-c3ccccc3)cc(C(F)(F)F)n2)cc1[N+](=O)[O-]	0	9	7	-6	8
Cn1c(SCC(=O)c2ccccc2)nnc1-c1cccc(N)c1	-129	-110	-22	8	-4
O=C(Nc1cccc2c1CCCC2)c1cc(C2CCCCN2S(=O)(=O)c2cccs2)on1 (stereo not drawn)	23	4	-1	-29	17
COc1ccc(Nc2sc(C(=O)c3ccc(Cl)cc3)c(N)c2C(=O)Nc2ccccc2OC)cc1	26	-18	13	40	-35
COc1ccc(CSC2=CS(=O)(=O)c3ccccc3N2)cc1	-5	-13	0	27	-5
C=CCN=C1NN=C(c2cc(C)n(CCOC)c2C)CS1	-15	47*	4	9	8
COc1ccc(NC(=O)[C@H](C)NC(=O)[C@@H]2Cc3ccccc3CN2C(=O)OC(C)(C)C)cc1	26	7	-16	9	-5
CCOC(=O)c1c2ccc(OCC(=O)N/N=C/c3ccc(C)cc3)cc2n2ccccc12	84*	-30	23	-11	-5
CCOC(=O)c1ccc(NC(=O)c2ccccc2)cc1	-288	-297	-116	-4	4
CCOC(=O)c1c(C)n(-c2ccc(C)cc2)c2ccc(OCC(O)CNCCCO)cc12 (stereo not drawn)	105*	17	-1	12	-15
COc1ccc(CNC(=O)C(c2cccs2)N(Cc2ccco2)C(=O)Cc2cccs2)cc1 (stereo not drawn)	57*	5	8	4	-10
COc1ccc2nc(NC(=O)c3ccc([N+](=O)[O-])o3)sc2c1	-25	-136	-15	66*	-21
O=C(COc1ccc(S(=O)(=O)N2CCOCC2)cc1)N1CCc2ccccc2C1	-2	20	12	4	-4
CCCCOCCCNc1ncnc2c1[nH]c1ccccc12	11	7	83*	-2	-3
CN(C)c1ccnc2sc(C(N)=O)c(N)c12	-7	17	10	91*	-36
CC1(C)Cc2ccccc2C2=NNC(=O)C2=N1	50	34	12	75*	0
Cc1ccc(-c2ccc(CN3C(C)C(=O)N(Cc4cn(Cc5ccco5)nn4)CCS3(=O)=O)cc2)c(C)c1 (stereo not drawn)	10	-2	-3	48	2
O=C(CC12CC3CC(CC(C3)C1)C2)NCC(=O)OCc1cc(=O)oc2ccc3ccccc3c12	-16	20	-10	-32	10
COc1ccc2cc(C(=O)C3CCCN(C(=O)c4cc5nc(C)cc(C)n5n4)C3)ccc2c1 (stereo not drawn)	-13	-28	5	5	-2
SMILES	Peg3 prom inh	HIF-2a block	Shn3 inh set2	CF NFkB block	KKLEB cytotox
CCOc1ccc(-c2[nH]ncc2Oc2ccccc2OCC)c(O)c1	55*	25	23	3	-7
Cc1cc(C)c(NC(=O)C2CCCO2)c(C)c1 (stereo not drawn)	-10	12	-5	11	-4
Cc1ccc2nc(N(CCCN(C)C)C(=O)c3ccc4ncsc4c3)sc2c1	-177	-132	-31	-12	0
CCOc1ccc(-c2[nH]ncc2-c2ccc(Cl)cc2)c(O)c1	55*	5	-32	10	-9
Cc1ccc(S(=O)(=O)NCCCCCC(=O)Nc2cccc(C)c2)cc1	10	8	22	15	-5
Cc1nc2ccc(NC(=O)c3cccc(S(=O)(=O)N(C)c4ccccc4)c3)cc2s1	39	22	90*	-8	14
CC(/C=N/NC(=O)c1cc(-c2cccnc2)nc2c1c(C)nn2-c1ccccc1)=C\c1ccccc1	51*	15	13	21	-10
CCC(Sc1nc2ccncc2[nH]1)C(=O)Nc1ccc(C)c(Cl)c1 (stereo not drawn)	85*	11	-18	-9	0
C=CCNC(=O)CSc1nnc(-c2ccccc2Br)n1-c1cccc(C(F)(F)F)c1	52*	0	-2	5	8
Cc1cc(N2CCN(C)CC2)nc2ccc(NC(=S)NCCN3CCc4ccccc4C3)cc12	61*	7	18	12	-6
CCN1CCN(Cc2ccc(NC(=O)c3ccc(C)c(NC(=O)c4cncc(-c5cccs5)c4)c3)cc2C(F)(F)F)CC1	99*	48*	88*	80*	-85*
CC(=O)Nc1ccc(CNc2nc(NC(C)C)nc3cc(-c4ccccc4)sc23)cc1	65*	-31	23	-28	-56*
Cn1c(SCC(=O)NCC2CCCO2)ncc(C(=O)Nc2ccc(Cl)cc2)c1=O (stereo not drawn)	59*	-61	20	41	-2
OC(CN1CCCCC1)Cn1c2ccc(Cl)cc2c2cc(Cl)ccc21 (stereo not drawn)	104*	7	-27	28	-14
O=C(N/N=C/c1ccc([N+](=O)[O-])s1)c1ccncc1	-3	24	7	-2	-4
O=c1[nH]c(=O)n(Cc2ccco2)c2c1C(C(F)(F)F)(C(F)(F)F)N=C(CCc1ccccc1)N2	55*	29	28	7	-39
Cc1ccc(-c2nn3c(C)nnc3c3ccccc23)cc1S(=O)(=O)NC(C)c1ccccc1 (stereo not drawn)	19	17	14	-86	-63*
COc1cc2c3c(cccc3c1)C(=O)N(CCN1CCCC1)C2=O	102*	-8	-11	-219	8
COc1ccc(CCN(C)C(=O)CSc2nnnn2C)cc1OC	12	9	18	-1	4
O=C1C(Cl)=C(NCCN2CCCCC2)C(=O)c2ccccc21	99*	87*	95*	75*	-27
CCOc1ccc(C(=O)O/N=C(\N)c2ccccn2)cc1OCC	-141	-206	-97	-7	-1
Cc1cc(-c2nc3cc(F)ccc3s2)ccc1N	-112	-44	-10	-53	-30
N#C/C(=N/Nc1ccc(OC(F)(F)F)cc1)C(N)=S	-169	-256	-30	64*	-48
COC(=O)[C@]1(C)N[C@H](CN(C)C(=O)c2ccccc2)[C@@H]2C(=O)N(Cc3ccccc3)C(=O)[C@@H]21	0	-6	2	-22	11
CC(C)c1ccc(/C=C2\SC(=S)N(CCC(=O)NCCCn3ccnc3)C2=O)cc1	-277	-25	-1	8	-16

Screening data: PubChem, several laboratories
